The values below come from PubChem BioAssay AID463173 (ICCB-Longwood Screening Facility, Harvard Medical School, 2010).

The structures appear in SMILES notation. Screen size: about 52,000 compounds; about 4,300 (8.3%) were called active. What follows is part of a selection rich in actives, with near analogues and random picks from the rest. A number with no mark means an inactive call. Cut-off read from the data, not from the text of the source: active = survival mostly below about 52% (no sharp cut-off); inactive = mostly above about 56%.

In the experiment the test system is DeltatarO mutant. As to the kind of experiment: growth inhibition of S. aureus wild type versus tarO mutant, primary screen, teichoic acid synthesis inhibitors, RN4220, OD600 (AID 463173). The note with it: OD600, 18 h, hits give low values, screened at 18.75 µg/mL (by protocol).
Take `COc1ccc(CN2CCN(c3ncnc4sc5c(c34)CC(C)CC5)CC2)cc1F` (stereo not drawn): the survival is 83%.
As for `O=C(NCCn1cc(SCc2ccc(C(F)(F)F)cc2)c2ccccc21)c1cccs1`, the figure is 95%; as for `Cc1cccc(C)c1NS(=O)(=O)c1ccc(NS(=O)(=O)c2ccc3c(c2)OCCO3)cc1`, 110%.
As for `CCN(CC)S(=O)(=O)c1ccc(C(=O)NCCSc2c(-c3ccc(F)cc3)[nH]c3ccccc23)cc1`, the figure is 69%; as for `Cc1ccc(-n2nc3c(=O)n(CCCC(=O)NCc4ccccc4C)nc(C)c3c2C)cc1`, 120%; as for `CCCNC(=O)N1CCCN(S(=O)(=O)c2ccc3c(ccn3CC)c2)CC1`, 79%.
Take `Cn1c(=O)c2c(nc(SCC(=O)Nc3ccc(F)cc3)n2Cc2ccc(Cl)cc2)n(C)c1=O`: the survival is 31% (active).
As for `CCCCN(CCCC)C1=C(C(=O)c2ccccc2)N(CC)S(=O)(=O)c2ccccc21`, the figure is 60% (active); as for `Cc1ccccc1Nc1sc(C(=O)c2ccccc2)c(N)c1S(C)(=O)=O`, 99%.
To `COc1ccccc1NC(=O)CN1C(=O)CSc2ccc(S(=O)(=O)N3CCCC3)cc21` belongs 99%.
As for `CCOc1ccc(N2CC(NC(=O)c3ccc(S(=O)(=O)N4CCCC4)cc3)CC2=O)cc1` (stereo not drawn), the figure is 87%.
On to `Cc1cc(C)c2c(CC(=O)Nc3ccc(S(=O)(=O)N4CCCCC4)cc3)coc2c1`, for which the survival was 76%.
As for `CCN1CCN(c2cc(C)c3cc(NC(=O)c4cccc(C(F)(F)F)c4)ccc3n2)CC1`, the figure is 63%.
As for `CC(C)c1ccc(C2=CC(c3cccc(Cl)c3)n3ncnc3N2)cc1` (stereo not drawn), the figure is -1% (active); as for `CCOc1ccc(OCC)c(NC(=O)c2csc3c2CCCC3)c1`, -2% (active).
As for `O=C(Nc1ccc(C(=O)N2CCN(c3ccc(F)cc3)CC2)cc1)c1nsc2ccccc12`, the figure is 81%; as for `CCNC(=O)CC1C(=O)N(c2cccc(OC)c2)C(=O)N1Cc1ccc(OC)c(OC)c1` (stereo not drawn), 80%; as for `COc1cc([N+](=O)[O-])ccc1NC(=O)N1CCC2(CC1)Nc1ccccc1-n1cccc12`, 37% (active).
On to `CCCCSCCCNC(=O)C1CCN(Cc2nc(-c3ccc(CC)cc3)oc2C)CC1`, for which the survival is 46% (active).
In the case of `CCc1ccc(-n2nc(C)c3c(C)cc(=O)n(CC(=O)Nc4cc(Cl)ccc4OC)c32)cc1`, the survival is 52% (active).
As for `CCCN(CCC)CC(O)Cn1cc(/C=C/C(=O)c2ccc(OC)cc2)c2ccccc21` (stereo not drawn), the figure is 11% (active); as for `COc1ccc(Cl)cc1NC(=O)Cn1nc(C(F)(F)F)c2c1CCCC2`, 35% (active).
To `COc1ccc(NC(=O)N2CCN3CCCCC3C2)cc1OC` (stereo not drawn) belongs 99%; to `Cc1ccc(C(=O)CSc2ncn(-c3ccccc3)n2)c(C)c1`, 42%.
As for `Cc1ccc(NS(=O)(=O)c2ccc3c(c2)CCCN3C(=O)C2CCC2)cc1Cl`, the figure is 107%; as for `CC(C)Oc1ccc(CNC(=O)c2cccc(NC(=O)N3CCSc4ncccc43)c2)cc1`, 88%.
`Cc1cccc(C)c1Nc1c(-c2ccccc2Cl)nc2cnccn12`: the survival was 97%.
As for `CN(C)c1ccc(NC(=O)CSC2=Nc3ccccc3C3=NC(CCC(=O)NCc4cccs4)C(=O)N23)cc1` (stereo not drawn), the figure is 75%.
With `CCOc1ccccc1N(CC(=O)N1CCc2ccccc2C1)S(=O)(=O)c1ccccc1`, the survival was 37% (active).
As for `COc1ccc(Nc2cc(C)c3cc(NC(=O)c4cc(OC)cc(OC)c4)ccc3n2)cc1`, the figure is 94%; as for `CN1CCN(Cc2nc(N)nc(Nc3ccccc3)n2)CC1`, 70%.
As for `CCOCCCn1c(SCC(=O)OCC)nc2c(sc3ccccc32)c1=O`, the figure is 124%; as for `COc1ccc(C(=O)NCCn2cc(SCc3cc(C)ccc3C)c3ccccc32)cc1`, 57%; as for `CCn1cc(C(=O)N2CCN(c3cc(Cl)ccc3C)CC2)c2cc(OC)c(OC)cc2c1=O`, 64%.
As for `CC(C)n1nnnc1SCC(=O)c1ccc2c(c1)OCCO2`, the figure is 87%; as for `COc1ccc(N(Cc2cccs2)C(=O)COc2cccc(Cl)c2)cc1`, 42% (active); as for `CCS(=O)(=O)N1CCc2cc(C(=O)Nc3cc(C)cc(C)c3)ccc21`, 80%.
Regarding `COc1ccccc1C(=O)NCCn1cc(SCc2ccccc2Cl)c2ccccc21`, the survival is 34% (active).
As for `COc1ccc(N2CCN(CCCNC(=O)c3cc(Nc4ccccc4OC)nc4ccccc34)CC2)cc1`, the figure is 62%; as for `CC(C)OC(=O)CSc1nnc(-c2ccc(O)cc2)o1`, 72%; as for `C=C(C)CSc1nc2sc3c(c2c(=O)n1-c1ccccc1)CCC(C)C3` (stereo not drawn), 84%.
As for `COc1ccc(C(=O)N(Cc2cc(OC)c(OC)c(OC)c2)CC2CCCO2)cc1` (stereo not drawn), the figure is 48%; as for `Cc1cccc(CCNc2ncnc3onc(-c4ccc(Cl)cc4)c23)c1`, 33% (active); as for `CN(C)c1ccc(-c2noc(C3CC(=O)N(c4ccc5c(c4)OCCO5)C3)n2)cc1` (stereo not drawn), 92%.
As for `COc1ccc(S(=O)(=O)c2c(O)c3ccc(C(=O)NCc4ccc(F)cc4)cc3[nH]c2=O)cc1`, the figure is 108%.
Regarding `CC(C)CC(=O)Nc1nnc(S(=O)(=O)N2CCCCCC2)s1`, the survival was 109%.
Take `CCSc1nnc2n(-c3cccc(C)c3)c(=O)c3c4c(sc3n12)CCCC4`: the survival is 71%.
For `CCS(=O)(=O)c1ncc(N(Cc2ccco2)Cc2sccc2C)c(C(=O)Nc2ccc(C)cc2C)n1`, the survival was 53% (active).
As for `Cn1cc(-c2cc3n(n2)CCC(=O)N3CCCC(=O)Nc2ccc(F)cc2F)c2ccccc21`, the figure is 128%; as for `Cc1cc(C)cc(Nc2cc(C(=O)NC3CCCCC3)c3ccccc3n2)c1`, 116%.
To `O=c1c(S(=O)(=O)c2cccc(Cl)c2)cn(Cc2ccccc2)c2cc(N3CCOCC3)c(F)cc12` belongs 83%.
With `Cc1cccc(C(=O)Nc2nnc(S(=O)(=O)N(C)Cc3ccccc3)s2)c1`, the survival was 23% (active).
As to `CC(NC1=NCCN1)C(=O)O` (stereo not drawn), the survival is 97%.
As for `COc1ccc(S(=O)(=O)c2c(Nc3ccccc3F)sc(C(=O)c3cccc(OC)c3)c2N)cc1`, the figure is 97%; as for `COc1cccc(CNC(=O)c2ccc(Cn3c(SCc4ccccc4)nc4cccnc43)cc2)c1`, 74%.
As for `CC(=O)c1ccc(S(=O)(=O)N2CCn3cccc3C2c2ccccc2F)cc1` (stereo not drawn), the figure is 82%; as for `Cc1ccc(NC(=O)N2CCC(CN3CCCCCC3)CC2)c(Cl)c1`, 84%; as for `Cc1cc(C)cc(-n2c(SCC(=O)Nc3ccccc3)nc3c(oc4ccccc43)c2=O)c1`, 101%.
Take `CCOc1ccc(CCNC(=O)CS(=O)(=O)Cc2nc(-c3ccc(OC)cc3)oc2C)cc1`: the survival was 83%.
As for `CN1/C(=C\C(=O)Nc2cccnc2)c2ccccc2CC1(C)C`, the figure is 65%; as for `COCCNC(=O)CSc1nc(-c2ccc(F)cc2)[nH]c1-c1ccc(Cl)cc1`, 71%.
As for `Cc1ccc(Nc2nc3ccccc3c3nncn23)cc1C`, the figure is -4% (active).
To `CCSc1nc(-c2ccc(Cl)cc2)nc2c1Cc1c(CO)cnc(C)c1O2` belongs 39% (active); to `Cc1ncc(CO)c2c1Oc1nc(-c3ccccc3Cl)nc(SCc3ccccc3F)c1C2`, 72%; to `CCOC(=O)c1ccc(NC(=O)c2cnn(-c3ccc(C)cc3C)c2C2CCN(C(=O)OC(C)(C)C)CC2)cc1`, 93%.
Regarding `Cc1ccc(C(=O)c2oc3ccccc3c2NC(=O)Cc2coc3c(C)c(C)ccc23)cc1`, the survival was 54%.
Turning to `CCc1ccc(Nc2nc(N)nc(CSc3nc4ccccc4s3)n2)cc1`, the survival is 21% (active).
As to `CCc1ccc(NC(=O)CC2C(=O)N(c3ccccc3)C(=O)N2C(C)C)cc1` (stereo not drawn), the survival was -5% (active).
To `N#Cc1cc2cc3c(cc2nc1SCC(=O)N1CCN(c2ccc(F)cc2)CC1)OCCO3` belongs 67%; to `COCCNC(=O)c1ccc(-c2nc(CS(=O)(=O)c3ccccc3)c(C)o2)cc1`, 119%; to `COc1ccccc1CCNC(=O)C(C)Sc1nc(-c2ccccc2)cc(C(F)(F)F)n1` (stereo not drawn), 65%.
`Cc1ccccc1OCc1cc(=O)n2c(-c3ccccc3)csc2n1`: the survival was 69%.
As for `O=C(CSc1nc(-c2ccc(F)cc2)[nH]c1-c1ccccc1)Nc1ccccc1`, the figure is 67%; as for `CCOC(=O)c1ccccc1NC(=O)CSc1cc(C)[nH]c(=O)n1`, 88%; as for `Cc1ccccc1OCC(=O)Nc1nnc(S(=O)(=O)N2CCCCCC2)s1`, 73%.
`CCOC(=O)c1ccc(N2C(=O)c3n[nH]c(-c4ccco4)c3C2c2ccc(OC)cc2OC)cc1` (stereo not drawn): the survival was 89%.
As for `O=C(NCc1ccc2c(c1)OCO2)c1ccc2c(c1)N(Cc1ccccc1)C(=O)c1ccccc1S2=O` (stereo not drawn), the figure is 83%; as for `c1ccc(C2=NNC(c3nc4ccccc4[nH]3)C2)cc1` (stereo not drawn), 60%.
To `CC(C)Cc1nn2c(=O)cc(COC(=O)c3ccccc3NC(=O)C3CCCCC3)nc2s1` belongs 81%; to `O=C(Nc1c2c(nn1-c1ccc(Cl)cc1)CS(=O)(=O)C2)c1cccc(F)c1`, 55%; to `Cc1ccc(-n2c(=O)c3ccc(C(=O)NCc4ccco4)cc3n(Cc3ccc(Cl)cc3)c2=O)cc1`, 77%.
In the case of `Nc1c(C(=O)Nc2ccccc2)nnn1Cc1ccc(F)cc1Cl`, the survival was 99%.
To `COc1cc([N+](=O)[O-])ccc1NC(=O)N1CCN(c2cc(-c3noc(C)n3)ccc2C)CC1` belongs 94%; to `CC(C)(C)c1ccc(-c2noc(CCC(=O)Nc3cccc(Cl)c3)n2)cc1`, 87%.
As for `O=C(Nc1ccc2nc(SCC(=O)N3CCOCC3)sc2c1)c1cccc(Cl)c1`, the figure is 32% (active); as for `COc1ccc(OC)c(NC(=O)c2cc3c(=O)n4cccc(C)c4nc3n2C)c1`, 65%; as for `Cc1ccc(C(CC(=O)Nc2ccc(F)c(Cl)c2)N2Cc3ccccc3C2=O)cc1` (stereo not drawn), 88%.
`CCOC(=O)C1CCCN(c2c(C(=O)c3ccc(OCC)cc3)cnc3ccccc23)C1` (stereo not drawn): the survival was -3% (active).
